Gli-Sufu antag: Gli-Sufu pathway antagonism. Sufu-KO-LIGHT fibroblasts, Gli luciferase reporter luminescence. inhibition, % at 5 µM. 340,000 compounds, 0.74% hits;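 active = inhibition above about 55%, limit read from the data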
Mdm2-MdmX inh: inhibitors of human Mdm2/MdmX interaction. O15151+Q00987. SaOS-2 split-luciferase Mdm2/MdmX complementation, luminescence. inhibition, % at 8 µM. 330,000 compounds, 3% hits. AID 485346;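 active = inhibition of at least 50% at 8 µM in the primary screen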
Target sequence (O15151 whole entry, looked up): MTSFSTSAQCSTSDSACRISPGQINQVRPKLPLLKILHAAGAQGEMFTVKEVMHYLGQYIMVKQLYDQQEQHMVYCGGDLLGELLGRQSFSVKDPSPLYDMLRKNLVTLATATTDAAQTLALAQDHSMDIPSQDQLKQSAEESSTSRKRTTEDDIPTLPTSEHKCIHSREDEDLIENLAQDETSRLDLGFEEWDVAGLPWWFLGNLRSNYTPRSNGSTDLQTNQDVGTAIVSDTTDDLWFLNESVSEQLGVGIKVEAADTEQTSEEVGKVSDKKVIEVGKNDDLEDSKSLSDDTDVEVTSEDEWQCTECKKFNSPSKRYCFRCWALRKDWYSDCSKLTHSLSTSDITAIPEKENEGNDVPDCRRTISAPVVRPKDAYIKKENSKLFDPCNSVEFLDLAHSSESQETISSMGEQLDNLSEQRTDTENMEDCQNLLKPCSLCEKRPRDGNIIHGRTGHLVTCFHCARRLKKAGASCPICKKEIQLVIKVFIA
Target sequence (Q00987 whole entry, looked up): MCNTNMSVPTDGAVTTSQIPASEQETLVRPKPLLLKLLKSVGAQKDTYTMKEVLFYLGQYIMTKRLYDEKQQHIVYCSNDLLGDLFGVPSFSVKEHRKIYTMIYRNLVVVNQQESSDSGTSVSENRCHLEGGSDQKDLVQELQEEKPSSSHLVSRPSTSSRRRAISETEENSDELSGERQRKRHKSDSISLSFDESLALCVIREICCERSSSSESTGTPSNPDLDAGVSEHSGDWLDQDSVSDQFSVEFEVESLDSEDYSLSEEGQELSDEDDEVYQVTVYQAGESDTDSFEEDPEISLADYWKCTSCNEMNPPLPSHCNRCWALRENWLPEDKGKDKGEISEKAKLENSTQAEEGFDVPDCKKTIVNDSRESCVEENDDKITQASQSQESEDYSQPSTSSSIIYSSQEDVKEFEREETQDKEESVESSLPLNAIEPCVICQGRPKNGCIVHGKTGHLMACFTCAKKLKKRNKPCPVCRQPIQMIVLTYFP
CSC inhib: cancer stem cell inhibition; cancer stem cell-like cells viability, luminescence; inhibition, % at 7.5 µM; 300,000 compounds, 1.1% hits; in the data active = inhibition above about 75%; inconclusive = no clear call, values can overlap the other calls; tested in HMLE shEcad cells
Beta cell apopt: blocks beta cell apoptosis; AID 435005; INS-1E cytokine-induced death, ATP luminescence, 48 h; percent of positive-control rescue, neutral wells zero; 300,000 compounds, 0.8% hits; protection from apoptosis, % (test concentration not listed);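 active = Every replicate reaches about 75%, or at least half do and their mean reaches it too, limit read from the data; inconclusive = At least half of replicates reach the limit but their mean does not; inactive = Under half of replicates reach the limit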;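 also: higher means more ATP so stronger rescue from cytokine killing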
Jurkat NFkB inh: lowers PMA/ionomycin-induced NF-kB signal in Jurkat cells; PMA/ionomycin-induced NF-kB luciferase reporter, luminescence; inhibition, % at 4 µM; 330,000 compounds, 0.53% hits; in the data active = inhibition above about 50%
697 NFkB inh: lowers PMA/ionomycin-induced NF-kB signal in 697 B cells; 330,000 compounds, 0.33% hits; AID 435022; inhibition, % at 4 µM; 697 B-cell NF-kB luciferase reporter, 16 h; in the data active = inhibition above about 35%
Mdm2-MdmX conf: human Mdm2/MdmX binding inhibition, confirmed; shares compounds with Mdm2-MdmX inh; luminescent assay; inhibition, % at 8 µM; 10,000 compounds, 55% hits; AID 489028; in the data active = inhibition above about 40%
FLuc counter: full-length luciferase inhibition in Mdm2/MdmX counter-screen. shares compounds with Mdm2-MdmX inh. SaOS-2 full-length luciferase counterscreen, luminescence. 6,200 compounds, 77% hits. inhibition, % at 8 µM. AID 504607;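 active = mean inhibition at 8 µM reaching about 37%, which flags the compound as non-specific, limit read from the data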;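 also: p53-null SaOS-2 cells with luciferase driven by a doxycycline-inducible promoter; compound on cells about two nights before reading with doxycycline added after day one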
Of the large screens only hits and unclear results are named; the others gave an inactive call (follow-up assays come after a bar, where shown). The list is not random: actives were taken first. Their share in the collection is about 4.5%.

COc1ccc(C)cc1Nc1n[n+](-c2ccccc2)c(-c2c(Cl)cccc2Cl)s1	Mdm2-MdmX inh 95, Beta cell apopt 99 | Mdm2-MdmX conf 89 | FLuc counter 55
Oc1c(C(Nc2cccc(C(F)(F)F)c2)c2ccncc2)ccc2cccnc12 (stereo not drawn)	Mdm2-MdmX inh 61, Beta cell apopt 79 | Mdm2-MdmX conf 49 | FLuc counter inactive
S=c1[nH]nc(C2CCCCC2)n1/N=C/C=C/c1ccccc1	none
O=C(O)c1cc(-c2ccco2)nc2ccccc12	none
O=C1[C@@H]2[C@H](C(=O)N1CC(O)COCc1ccccc1)C1C=C[C@H]2C1 (stereo partly drawn)	none (no result: Mdm2-MdmX inh, CSC inhib, Beta cell apopt, Jurkat NFkB inh, 697 NFkB inh)
Cc1cc(C)c(NC(=O)c2ccc3c(c2)CCN3S(C)(=O)=O)c(C)c1	none
c1ccc(CNc2ncnc3sccc23)cc1	none
O=C(/C(=C/c1ccc(Cl)cc1)c1nc2ccccc2[nH]1)c1ccccc1	Mdm2-MdmX inh 100.3, Beta cell apopt 104.4 | Mdm2-MdmX conf 99.2 | FLuc counter 50.6
Cc1ccc(COC(=O)CN2C(=O)NC3(CCCCC3C)C2=O)cc1 (stereo not drawn)	none (no result: CSC inhib, Beta cell apopt)
Cc1ccc2nc(NC(=O)/C=C/c3ccc4c(c3)OCO4)sc2c1	Mdm2-MdmX inh 78, Beta cell apopt 84 | Mdm2-MdmX conf inactive
O=C1/C(=C/c2ccccc2)NC(=S)N1C(c1ccccc1)c1ccccc1	Mdm2-MdmX inh 51 | Mdm2-MdmX conf 59 | FLuc counter 61
O=C1NC(=O)/C(=C/c2ccc(-c3cc(C(=O)O)ccc3Cl)o2)S1	none
Cc1cccc(COCC(Cc2ccccc2)N2CCN(C(=O)c3cc(Cl)cc(Cl)c3)CCC2=O)c1 (stereo not drawn)	Mdm2-MdmX inh 50 | Mdm2-MdmX conf inactive
Cc1cccc(OCC(=O)Nc2ccccc2N2CCN(C(=O)C(C)C)CC2)c1C	Mdm2-MdmX inh 100 | Mdm2-MdmX conf inactive
Cc1ccc(S(=O)(=O)Nc2ccc3c(c2)C(=O)N([C@H](C)CO)C[C@H](C)[C@@H](CN(C)Cc2ccccc2)O3)cc1	none
COc1cc(C(=O)Nc2nc(-c3ccc(Cl)cc3)c(C)s2)ccc1OCC(=O)Nc1ccc(F)cc1	Mdm2-MdmX inh 78 | Mdm2-MdmX conf 66 | FLuc counter 71
CCOC(=S)SCC(=O)Nc1nc(-c2ccccc2)cs1	Mdm2-MdmX inh 60 | Mdm2-MdmX conf 57 | FLuc counter 100
CCc1ccc(CNC(=O)C2CC(=O)N(C3CCCC3)C2)cc1 (stereo not drawn)	none
Cc1ccc2c(c1)c1c(n2CC(O)CNC2CCCCC2)CCCC1 (stereo not drawn)	Mdm2-MdmX inh 100.3, CSC inhib 77.1 | Mdm2-MdmX conf 45.5 | FLuc counter 51.3
Cc1ccc(S(=O)(=O)N[C@@H](Cc2ccccc2)C(=O)CCl)cc1	Mdm2-MdmX inh 80 | Mdm2-MdmX conf inactive | FLuc counter 63
O=C(c1ccccc1NS(=O)(=O)c1ccc(F)cc1)N1CCOCC1	none
CCC(=O)N1CCc2cc(S(=O)(=O)N3CCN(c4ccccc4)CC3)ccc21	Mdm2-MdmX inh 55 | Mdm2-MdmX conf inactive
CC(=O)Nc1ccc(SCCCC(=O)c2ccccc2)cc1	none
CC(NC(=O)Nc1nnc(C(F)(F)F)s1)(C(F)(F)F)C(F)(F)F	Mdm2-MdmX inh 95, Beta cell apopt 120 | Mdm2-MdmX conf 59 | FLuc counter inactive
CN1CCN(C(c2ccc(Br)cc2)c2cc(Cl)c3cccnc3c2O)CC1 (stereo not drawn)	Mdm2-MdmX inh 80, CSC inhib 111 | Mdm2-MdmX conf 62 | FLuc counter 48
N/C(=N\c1nc(CSc2nc3ccccc3s2)cc(=O)[nH]1)Nc1ccc(F)cc1	Mdm2-MdmX inh 57 | Mdm2-MdmX conf 46 | FLuc counter 52
Cn1cnnc1Sc1ccc(/C=C/C(=O)c2ccc(O)cc2)cc1[N+](=O)[O-]	Mdm2-MdmX inh 51 | Mdm2-MdmX conf inactive | FLuc counter 53
Cn1c(=O)c2c(SCC(=O)N3CCCC3)nc(CC(C)(C)C)nc2n(C)c1=O	none
Cc1ccc(-n2c(SCC(=O)N/N=C/c3c(C)nn(-c4ccccc4)c3C)nc3ccccc3c2=O)cc1	Mdm2-MdmX inh 66, CSC inhib inconclusive | Mdm2-MdmX conf 47 | FLuc counter 68
CCCn1cnc2cc(NC(=O)c3cccs3)ccc21	none
Cc1cc(C)cc(OCC(=O)Nc2nc(-c3ccccn3)cs2)c1	none (no result: CSC inhib, Beta cell apopt)
Cc1ccc(Cl)cc1N1CCN(C(=O)Cc2csc(Nc3nc(=S)[nH]c4ccccc34)n2)CC1	Mdm2-MdmX inh 55 (no result: Gli-Sufu antag) | Mdm2-MdmX conf inactive
S=C(NCc1ccc2[nH]c3c(c2c1)CCCC3)Nc1ccccc1	Mdm2-MdmX inh 70 (no result: CSC inhib) | Mdm2-MdmX conf inactive
CC(=O)N1CCC2(CC1)C/C(=N\NC(=S)Nc1ccccc1F)c1cc(O)ccc1O2	Mdm2-MdmX inh 67.4 | Mdm2-MdmX conf inactive | FLuc counter 95.9
O=C(Nc1nc(-c2ccc(-c3ccccc3)cc2)cs1)C1=COCCO1	Mdm2-MdmX inh 65 | Mdm2-MdmX conf 57 | FLuc counter 41
O=C(CCN1C(=O)/C(=C/c2ccc(Cl)cc2)SC1=S)NC1C=CS(=O)(=O)C1 (stereo not drawn)	Mdm2-MdmX inh 59 | Mdm2-MdmX conf inactive
COc1ccc(CNC(=O)COC(=O)c2ccc(OCC3CCCO3)cc2)cc1 (stereo not drawn)	none (no result: CSC inhib)
Brc1ccccc1/C=N/Nc1ccccn1	none
COC(=O)c1nccc2c1[nH]c1ccccc12	none
CCOC(=O)c1[nH]c(C)c(C(=O)OCC(=O)NCc2ccc(OC)c(OC)c2)c1C	none
Cc1ccc(S(=O)(=O)N2CCN(c3ccc(S(=O)(=O)N4CCOCC4)cn3)CC2)cc1	Mdm2-MdmX inh 66 | Mdm2-MdmX conf inactive
CCCCNc1ncnc2sc3c(c12)CCN(CCC)C3	none
O=C(NC1CC1)c1ccc2c(c1)S(=O)(=O)c1cc(Cl)ccc1C2=O	Mdm2-MdmX inh 95 (no result: Gli-Sufu antag) | Mdm2-MdmX conf 94 | FLuc counter 38
COc1ccc(S(=O)(=O)Nc2ccc(-n3cnnn3)cc2)cc1[N+](=O)[O-]	none
Cc1onc(-c2ccccc2)c1C(=O)Nc1ncc([N+](=O)[O-])s1	Mdm2-MdmX inh 73 | Mdm2-MdmX conf inactive | FLuc counter 59
CCC(=O)NC(c1ccco1)c1cc(Cl)c2ccccc2c1O (stereo not drawn)	none
